Source: PubChem BioAssay (EPA / NIEHS)
Inconclusive results are not listed. The source made the active and inactive calls. Rule for the calls: active = hit-call score of the fitted dose curve at least 0.9, where 1 is the maximum; inconclusive = response in the unintended direction; inactive = score below 0.9.

Biological target: rat Constitutive Nitric Oxide Synthase (CNOS), Nos1 (gene 24598) (UniProt P29476)
Test: NVS_ENZ_rCNOS: NovaScreen (NVS) Enzymatic Assay for rat Constitutive Nitric Oxide Synthase (CNOS) (AID 2283236)
Protocol: NVS_ENZ_rCNOS is a biochemical, single-readout assay that uses extracted gene-proteins from Rat brain membranes in a tissue-based cell-free assay. Measurements were taken 1 hour after chemical dosing in a 96-well plate.NVS_ENZ_rCNOS is one of one assay component(s) measured or calculated from the NVS_ENZ_rCNOS assay. It is designed to make measurements of enzyme activity, a form of enzyme reporter, as detected with scintillation counting signals by Filter-based radiodetection technology.Data from the assay component NVS_ENZ_rCNOS was analyzed into 1 assay endpoint. This assay endpoint, NVS_ENZ_rCNOS, was analyzed in the positive analysis fitting direction relative to DMSO as the negative control and baseline of activity. Using a type of enzyme reporter, loss-of-signal activity can be used to understand changes in the enzymatic activity as they relate to the gene Nos1. Furthermore, this assay endpoint can be referred to as a primary readout, because this assay has produced multiple assay endpoints where this one serves a enzymatic activity function. To generalize the intended target to other relatable targets, this assay endpoint is annotated to the oxidoreductase intended target family, where the subfamily is nitric oxide synthase.
Binding assays used specific radioligands (tritiated, iodinated) with non-radioactive competitive displacement ligands in agonist or antagonist protocols (as indicated) and various reference compounds and inhibitors to titrate specific binding to receptors and transporters. Most enzyme assays (CYPs, kinases, phosphatases, proteases, HDACs) used recombinant protein and specific substrates (fluorescence mostly, some colorimetric and radioactive) and inhibitors, followed by a biochemical separation of substrate and product. All assays for the biochemical HTS were initially run in duplicate at a single concentration (10 uM for CYP450 assays and 25 uM for all others). Assay-chemical combinations meeting a pre-defined threshold (e.g., 30% inhibition and other criteria defined below) were then run in singleton concentration-response format with maximum concentration of 20 uM for CYPs and 50 uM for all others. Each assay was run with positive and negative controls, and concurrent controls on every plate. The follow-up (secondary) screen tested active chemical-pairs in concentration series, as well as a few additional assays not tested in the primary screen, some selected negative inactives, and several cases re-run in the concentration series for confirmatory purposes.

rat Constitutive Nitric Oxide Synthase (CNOS), Nos1 (gene 24598), sequence (P29476 whole entry, looked up): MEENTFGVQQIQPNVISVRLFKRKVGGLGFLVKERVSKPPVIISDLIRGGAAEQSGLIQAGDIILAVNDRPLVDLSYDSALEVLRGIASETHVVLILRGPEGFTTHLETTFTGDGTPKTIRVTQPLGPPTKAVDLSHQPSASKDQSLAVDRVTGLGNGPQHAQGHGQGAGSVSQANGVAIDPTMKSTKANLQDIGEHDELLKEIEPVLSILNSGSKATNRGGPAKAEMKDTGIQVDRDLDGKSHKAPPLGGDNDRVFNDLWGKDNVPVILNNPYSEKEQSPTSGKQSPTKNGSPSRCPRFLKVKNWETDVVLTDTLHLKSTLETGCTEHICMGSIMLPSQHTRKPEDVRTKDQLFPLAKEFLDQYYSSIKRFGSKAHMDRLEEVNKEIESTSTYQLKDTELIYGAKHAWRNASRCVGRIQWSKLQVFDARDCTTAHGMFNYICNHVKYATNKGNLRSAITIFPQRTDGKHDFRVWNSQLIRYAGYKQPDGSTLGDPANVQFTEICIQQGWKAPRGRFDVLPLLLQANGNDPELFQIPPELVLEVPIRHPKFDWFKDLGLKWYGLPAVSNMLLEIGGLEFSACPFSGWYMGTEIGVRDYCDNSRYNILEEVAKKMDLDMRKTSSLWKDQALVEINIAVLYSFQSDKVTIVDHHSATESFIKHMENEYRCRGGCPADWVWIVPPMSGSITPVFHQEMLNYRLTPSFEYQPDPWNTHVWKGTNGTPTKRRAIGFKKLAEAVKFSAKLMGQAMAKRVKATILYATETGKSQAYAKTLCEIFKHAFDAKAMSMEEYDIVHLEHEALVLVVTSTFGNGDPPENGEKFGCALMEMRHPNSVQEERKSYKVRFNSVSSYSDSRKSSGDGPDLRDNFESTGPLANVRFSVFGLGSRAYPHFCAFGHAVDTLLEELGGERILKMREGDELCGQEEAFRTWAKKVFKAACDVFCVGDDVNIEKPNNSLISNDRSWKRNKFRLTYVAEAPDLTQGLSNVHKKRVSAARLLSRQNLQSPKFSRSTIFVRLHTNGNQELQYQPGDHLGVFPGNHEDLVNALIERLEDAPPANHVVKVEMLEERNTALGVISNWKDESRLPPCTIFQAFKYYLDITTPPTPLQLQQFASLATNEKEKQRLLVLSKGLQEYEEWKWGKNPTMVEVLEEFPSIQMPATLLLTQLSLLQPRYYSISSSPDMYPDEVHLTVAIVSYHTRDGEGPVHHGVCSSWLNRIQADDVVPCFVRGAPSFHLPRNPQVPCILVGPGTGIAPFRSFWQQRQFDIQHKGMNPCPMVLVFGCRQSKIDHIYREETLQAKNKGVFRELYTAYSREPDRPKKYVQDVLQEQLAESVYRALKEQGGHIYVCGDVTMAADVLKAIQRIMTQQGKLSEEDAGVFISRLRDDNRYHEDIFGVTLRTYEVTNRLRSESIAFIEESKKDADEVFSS

Row | SMILES | outcome | AC50
1 | CC/C(=C\C(=N/O)C(N)=O)C(C)[N+](=O)[O-] (centres undefined) | inactive | –
2 | CC1(C)C(=O)N(Br)C(=O)N1Br | – | 12.2 µM (active)
3 | CC1=CC(=O)CC(C)(C)C1 | inactive | –
4 | CC(C)=CCCC(C)CCO (centres undefined) | inactive | –
5 | CC(C)=CCCC(C)=CC=O | inactive | –

Biological target: sheep Cyclooxygenase-1 (Cox1), PTGS1 (gene 443551) (UniProt P05979)
Sequence (P05979 whole entry, looked up): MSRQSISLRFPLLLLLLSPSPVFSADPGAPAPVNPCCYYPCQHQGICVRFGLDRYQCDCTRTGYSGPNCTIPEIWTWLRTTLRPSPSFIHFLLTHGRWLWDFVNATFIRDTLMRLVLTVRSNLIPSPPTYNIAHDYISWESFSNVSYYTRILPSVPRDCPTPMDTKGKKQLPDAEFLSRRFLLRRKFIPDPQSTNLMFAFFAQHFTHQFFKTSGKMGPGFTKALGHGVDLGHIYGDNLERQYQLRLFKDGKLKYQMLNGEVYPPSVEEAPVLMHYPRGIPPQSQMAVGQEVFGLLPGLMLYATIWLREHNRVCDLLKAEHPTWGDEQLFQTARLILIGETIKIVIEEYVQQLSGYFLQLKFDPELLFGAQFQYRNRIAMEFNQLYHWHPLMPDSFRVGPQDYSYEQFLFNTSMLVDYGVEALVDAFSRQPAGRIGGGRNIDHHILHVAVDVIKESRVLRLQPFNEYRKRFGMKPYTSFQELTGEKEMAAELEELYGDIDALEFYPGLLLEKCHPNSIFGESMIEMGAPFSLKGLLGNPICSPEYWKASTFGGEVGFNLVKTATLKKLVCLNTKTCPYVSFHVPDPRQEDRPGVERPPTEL
Test: NVS_ENZ_oCOX1: NovaScreen (NVS) Enzymatic Assay for sheep Cyclooxygenase-1 (Cox1) (AID 2283239);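 note: actives reduce cyclooxygenase activity so potencies are for inhibitors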
Outline: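 Native ovine seminal vesicle protein serves as enzyme source in this biochemical assay. Colorimetric signal is recorded 0.66 h after chemical addition, and decreases versus the DMSO control define activity.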

Row | SMILES | AC50 | outcome
6 | Nc1nc2ncc(CNc3ccc(C(=O)N[C@@H](CCC(=O)O)C(=O)O)cc3)nc2c(=O)[nH]1 | 11 µM (active) | –
7 | O=C1OC(=O)C2C3C=CC(C3)C12 (centres undefined) | – | inactive
8 | CCc1cc(SCc2sc(-c3ccc(C(F)(F)F)cc3)nc2CN2CCN(c3ccc(OC)cc3)CC2)ccc1OCC(=O)O | – | inactive
9 | COCCOCCOCCOC | – | inactive
10 | Oc1ccc2c(c1)-c1ccccc1C2 | – | inactive
11 | CC(C)=CCCC(C)CCO (centres undefined) | 21.6 µM (active) | –

Test system: bovine Angiotensin II Receptor Type 2 (AT2), gene 407157
Test: NVS_GPCR_bAT2: NovaScreen (NVS) G Protein-Coupled Receptor Assay for bovine Angiotensin II Receptor Type 2 (AT2) (AID 2283240)
Protocol: NVS_GPCR_bAT2 is a biochemical, single-readout assay that uses extracted gene-proteins from Bovine cerebellar membranes in a tissue-based cell-free assay. Measurements were taken 1 hour after chemical dosing in a 96-well plate.NVS_GPCR_bAT2 is one of one assay component(s) measured or calculated from the NVS_GPCR_bAT2 assay. It is designed to make measurements of radioligand binding, a form of binding reporter, as detected with scintillation counting signals by Filter-based radiodetection technology.Data from the assay component NVS_GPCR_bAT2 was analyzed into 1 assay endpoint. This assay endpoint, NVS_GPCR_bAT2, was analyzed in the positive analysis fitting direction relative to DMSO as the negative control and baseline of activity. Using a type of binding reporter, loss-of-signal activity can be used to understand changes in the binding as they relate to the gene AGTR2. Furthermore, this assay endpoint can be referred to as a primary readout, because the performed assay has only produced 1 assay endpoint. To generalize the intended target to other relatable targets, this assay endpoint is annotated to the gpcr intended target family, where the subfamily is rhodopsin-like receptor.
Binding assays used specific radioligands (tritiated, iodinated) with non-radioactive competitive displacement ligands in agonist or antagonist protocols (as indicated) and various reference compounds and inhibitors to titrate specific binding to receptors and transporters. Most enzyme assays (CYPs, kinases, phosphatases, proteases, HDACs) used recombinant protein and specific substrates (fluorescence mostly, some colorimetric and radioactive) and inhibitors, followed by a biochemical separation of substrate and product. All assays for the biochemical HTS were initially run in duplicate at a single concentration (10 uM for CYP450 assays and 25 uM for all others). […]

Row | SMILES | outcome | AC50
12 | CNS(=O)(=O)c1cc(C(=O)N2CCC(CCN3C4CCC3CC(n3c(C)nc5ccccc53)C4)(c3cccc(F)c3)CC2)c(Cl)cc1F (centres undefined) | inactive | –
13 | O=C(NS(=O)(=O)/C=C/c1ccccc1)c1ccc(F)cc1Cl | – | 15 µM (active)
14 | COc1ccc(/C=C/S(=O)(=O)NC(=O)c2ccc(C)cc2Cl)cc1 | – | 15.2 µM (active)

Test system: guinea pig Leukotriene B4 Receptor (LTB4), gene 100379538
Test: NVS_GPCR_gLTB4: NovaScreen (NVS) G Protein-Coupled Receptor Assay for guinea pig Leukotriene B4 Receptor (LTB4) (AID 2283247)
Outline: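 Radioligand displacement on guinea pig spleen membranes, filter-based scintillation counting 2 h after dosing. Primary duplicate single point at 25 uM; hits over threshold (e.g. 30% inhibition) run in concentration-response up to 50 uM, DMSO baseline.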

Row | SMILES | AC50 | outcome
15 | CCCN(C1CCN(C(=O)C2CCNCC2)CC1)[C@@H]1CCc2ccc(OC)cc2C1 | 9.93 µM (active) | –
16 | O=C(NS(=O)(=O)/C=C/c1ccccc1)c1ccc(F)cc1Cl | 12.4 µM (active) | –
17 | O=C(CCCCCCCCc1cccnc1)N1CCC(C=C(c2ccccc2)c2ccccc2)CC1 | – | inactive
18 | COc1ccc(/C=C/S(=O)(=O)NC(=O)c2ccc(C)cc2Cl)cc1 | – | inactive
19 | O=C(O)CCN(C1(C(=O)NO)CCCC1)S(=O)(=O)c1ccc(Oc2ccc(F)cc2)cc1 | 0.951 µM (active) | –
20 | COc1ccc2sc(C(=O)Nc3nnn[nH]3)c(OC(C)C)c2c1 | – | inactive

Biological target: human Serotonin, 5-Hydroxytryptamine Receptor 2A (5HT2A), HTR2A (gene 3356) (UniProt P28223)
Sequence (P28223 whole entry, looked up): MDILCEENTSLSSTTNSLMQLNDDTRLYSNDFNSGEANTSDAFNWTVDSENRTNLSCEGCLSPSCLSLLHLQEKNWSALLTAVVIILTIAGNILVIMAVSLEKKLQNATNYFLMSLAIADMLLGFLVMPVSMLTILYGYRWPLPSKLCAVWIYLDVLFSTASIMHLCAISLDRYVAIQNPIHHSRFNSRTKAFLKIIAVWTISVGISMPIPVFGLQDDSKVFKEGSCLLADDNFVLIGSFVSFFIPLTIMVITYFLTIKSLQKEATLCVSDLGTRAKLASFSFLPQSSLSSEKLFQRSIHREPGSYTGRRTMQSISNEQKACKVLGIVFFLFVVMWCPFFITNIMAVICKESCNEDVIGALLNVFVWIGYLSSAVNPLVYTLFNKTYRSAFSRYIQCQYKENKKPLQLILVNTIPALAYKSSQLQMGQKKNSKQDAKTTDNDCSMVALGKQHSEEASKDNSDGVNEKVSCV
Test: NVS_GPCR_h5HT2A: NovaScreen (NVS) G Protein-Coupled Receptor Assay for human Serotonin, 5-Hydroxytryptamine Receptor 2A (5HT2A) (AID 2283249)
Outline: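 Human cortex membranes, cell-free radioligand binding; filter-based scintillation read 1.5 h after dosing. Duplicate screen at 25 uM first; displacement of specific binding (loss of signal) versus DMSO.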

Row | SMILES | outcome | AC50
21 | CC/C(=C\C(=N/O)C(N)=O)C(C)[N+](=O)[O-] (centres undefined) | inactive | –
22 | CC1(C)C(=O)N(Br)C(=O)N1Br | – | 25 µM (active)
23 | CNS(=O)(=O)c1cc(C(=O)N2CCC(CCN3C4CCC3CC(n3c(C)nc5ccccc53)C4)(c3cccc(F)c3)CC2)c(Cl)cc1F (centres undefined) | – | 1.52 µM (active)
24 | CCOC(=O)COc1ccc2c(c1)CC(NCC(O)c1cccc(Cl)c1)CC2 (centres undefined) | – | 12.1 µM (active)
25 | CCc1cc(SCc2sc(-c3ccc(C(F)(F)F)cc3)nc2CN2CCN(c3ccc(OC)cc3)CC2)ccc1OCC(=O)O | inactive | –
26 | O=C(CCCCCCCCc1cccnc1)N1CCC(C=C(c2ccccc2)c2ccccc2)CC1 | inactive | –

Test system: guinea pig Muscarinic, Peripheral (Mperiperal) Receptor, Non-selective Binding, gene 100379235
Test: NVS_GPCR_gMPeripheral_NonSelective: NovaScreen (NVS) G Protein-Coupled Receptor Assay for guinea pig Muscarinic, Peripheral (Mperiperal) Receptor, Non-selective Binding (AID 2283250)
Outline: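 Guinea pig bladder membranes, radioligand binding read 1 h after dosing by filter scintillation counting; loss of signal vs DMSO. Primary duplicate screen at 25 uM, then concentration-response up to 50 uM.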

Row | SMILES | AC50 | outcome
27 | CCCN(C1CCN(C(=O)C2CCNCC2)CC1)[C@@H]1CCc2ccc(OC)cc2C1 | 0.00229 µM (active) | –
28 | CNS(=O)(=O)c1cc(C(=O)N2CCC(CCN3C4CCC3CC(n3c(C)nc5ccccc53)C4)(c3cccc(F)c3)CC2)c(Cl)cc1F (centres undefined) | 5.36 µM (active) | –
29 | CCOC(=O)COc1ccc2c(c1)CC(NCC(O)c1cccc(Cl)c1)CC2 (centres undefined) | 22.9 µM (active) | –
30 | COCCOc1cc2cc(C(=O)NC3CCN(C(C)C)CC3)n(CC(=O)Nc3ccc(Cl)cn3)c2cn1 | – | inactive

Biological target: human Serotonin, 5-Hydroxytryptamine Receptor 5A (5HT5A), HTR5A (gene 3361) (UniProt P47898)
Sequence (P47898 whole entry, looked up): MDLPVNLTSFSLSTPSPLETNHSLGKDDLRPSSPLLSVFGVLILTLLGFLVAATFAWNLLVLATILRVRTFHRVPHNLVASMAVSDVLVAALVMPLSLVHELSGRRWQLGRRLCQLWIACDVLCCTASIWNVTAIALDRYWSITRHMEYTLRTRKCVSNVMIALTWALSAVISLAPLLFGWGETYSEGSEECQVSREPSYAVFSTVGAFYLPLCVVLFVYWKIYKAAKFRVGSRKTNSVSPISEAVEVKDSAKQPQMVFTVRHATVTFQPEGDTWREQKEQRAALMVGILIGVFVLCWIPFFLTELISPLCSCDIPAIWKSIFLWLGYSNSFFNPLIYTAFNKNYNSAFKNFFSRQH
Test: NVS_GPCR_h5HT5A: NovaScreen (NVS) G Protein-Coupled Receptor Assay for human Serotonin, 5-Hydroxytryptamine Receptor 5A (5HT5A) (AID 2283251)
Outline: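 Cell-free radioligand displacement binding on HEK293-derived membrane protein, 1 h incubation, filter-based scintillation counting. Primary screen in duplicate at 25 uM, actives followed in concentration series; loss of signal fitted versus DMSO.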

Row | SMILES | outcome | AC50
31 | CCC(C)(C)C(=O)O[C@H]1C[C@@H](C)C=C2C=C[C@H](C)[C@H](CC[C@@H]3C[C@@H](O)CC(=O)O3)[C@H]21 | inactive | –
32 | CCOC(=O)COc1ccc2c(c1)CC(NCC(O)c1cccc(Cl)c1)CC2 (centres undefined) | – | 18.8 µM (active)
33 | CCn1nc(Cc2ccccc2)cc1C1CCN(C[C@H]2C[C@H](N(C)[C@@H](C(=O)O)C(C)C)C[C@@H]2c2cccc(F)c2)CC1 | – | 13.8 µM (active)
34 | CCc1cc(SCc2sc(-c3ccc(C(F)(F)F)cc3)nc2CN2CCN(c3ccc(OC)cc3)CC2)ccc1OCC(=O)O | – | 2.36 µM (active)
35 | O=C(CCCCCCCCc1cccnc1)N1CCC(C=C(c2ccccc2)c2ccccc2)CC1 | inactive | –

Biological target: guinea pig Opioid, Kappa 1 Receptor (OpiateK), OPRK1 (gene 100135587) (UniProt P41144)
Sequence (P41144 whole entry, looked up): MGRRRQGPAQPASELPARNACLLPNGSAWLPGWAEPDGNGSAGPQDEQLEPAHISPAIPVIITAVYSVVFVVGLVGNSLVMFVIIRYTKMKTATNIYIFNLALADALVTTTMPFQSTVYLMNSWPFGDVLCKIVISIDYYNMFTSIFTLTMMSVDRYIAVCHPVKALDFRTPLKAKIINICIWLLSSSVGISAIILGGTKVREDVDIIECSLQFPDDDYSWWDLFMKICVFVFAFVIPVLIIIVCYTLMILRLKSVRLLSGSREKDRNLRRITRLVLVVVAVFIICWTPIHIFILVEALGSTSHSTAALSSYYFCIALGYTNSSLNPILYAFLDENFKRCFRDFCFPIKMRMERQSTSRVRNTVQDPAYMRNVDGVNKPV
Test: NVS_GPCR_gOpiateK: NovaScreen (NVS) G Protein-Coupled Receptor Assay for guinea pig Opioid, Kappa 1 Receptor (OpiateK) (AID 2283252);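 note: radioligand displacement from kappa opioid receptor in guinea pig cerebellar membranes; active means reduced radioligand binding relative to DMSO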
Outline: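 Signal is scintillation counts of filter-trapped radioligand bound to guinea pig cerebellar membrane receptor, measured 2 hours post-dosing. Activity is loss of binding versus DMSO, first at 25 uM in duplicate, then as concentration series for actives.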

Row | SMILES | AC50 | outcome
36 | CCCN(C1CCN(C(=O)C2CCNCC2)CC1)[C@@H]1CCc2ccc(OC)cc2C1 | 7.41 µM (active) | –
37 | Cc1c(-c2cccnc2)c2ccccc2n1CCCCC(=O)O | 14.7 µM (active) | –
38 | CNS(=O)(=O)c1cc(C(=O)N2CCC(CCN3C4CCC3CC(n3c(C)nc5ccccc53)C4)(c3cccc(F)c3)CC2)c(Cl)cc1F (centres undefined) | 0.935 µM (active) | –
39 | O=C(O)CC(O)C(=O)O (centres undefined) | – | inactive
40 | COCCOc1cc2cc(C(=O)NC3CCN(C(C)C)CC3)n(CC(=O)Nc3ccc(Cl)cn3)c2cn1 | – | inactive
41 | CCn1nc(Cc2ccccc2)cc1C1CCN(C[C@H]2C[C@H](N(C)[C@@H](C(=O)O)C(C)C)C[C@@H]2c2cccc(F)c2)CC1 | 8.5 µM (active) | –
42 | On1ccccc1=S | 10.4 µM (active) | –

Biological target: human Serotonin, 5-Hydroxytryptamine Receptor 7 (5HT7), HTR7 (gene 3363) (UniProt P34969)
Sequence (P34969 whole entry, looked up): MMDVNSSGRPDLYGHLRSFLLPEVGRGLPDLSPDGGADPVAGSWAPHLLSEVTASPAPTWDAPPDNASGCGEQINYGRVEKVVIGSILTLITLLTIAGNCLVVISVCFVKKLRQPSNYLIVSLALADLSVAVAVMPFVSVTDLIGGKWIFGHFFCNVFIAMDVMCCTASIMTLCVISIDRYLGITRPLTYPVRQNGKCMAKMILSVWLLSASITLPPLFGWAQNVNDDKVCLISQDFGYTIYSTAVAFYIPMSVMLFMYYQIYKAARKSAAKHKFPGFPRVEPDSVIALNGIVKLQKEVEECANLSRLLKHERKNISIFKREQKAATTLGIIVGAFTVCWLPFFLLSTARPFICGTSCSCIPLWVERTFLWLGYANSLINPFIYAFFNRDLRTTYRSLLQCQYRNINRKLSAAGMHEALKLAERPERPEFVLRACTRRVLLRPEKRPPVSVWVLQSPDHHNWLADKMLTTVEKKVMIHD
Test: NVS_GPCR_h5HT7: NovaScreen (NVS) G Protein-Coupled Receptor Assay for human Serotonin, 5-Hydroxytryptamine Receptor 7 (5HT7) (AID 2283255);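 note: hits reduce specific radioligand binding relative to DMSO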
Outline: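 Radioligand displacement on membranes from CHO cells expressing human 5HT7, 1 h incubation, filter-based scintillation counting. Primary screen used a single 25 uM concentration in duplicate; actives were followed up in concentration series.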

Row | SMILES | AC50 | outcome
43 | CCCN(C1CCN(C(=O)C2CCNCC2)CC1)[C@@H]1CCc2ccc(OC)cc2C1 | 9.11 µM (active) | –
44 | CCC(C)(C)C(=O)O[C@H]1C[C@@H](C)C=C2C=C[C@H](C)[C@H](CC[C@@H]3C[C@@H](O)CC(=O)O3)[C@H]21 | 11.8 µM (active) | –
45 | CNS(=O)(=O)c1cc(C(=O)N2CCC(CCN3C4CCC3CC(n3c(C)nc5ccccc53)C4)(c3cccc(F)c3)CC2)c(Cl)cc1F (centres undefined) | 4.35 µM (active) | –
46 | CCOC(=O)COc1ccc2c(c1)CC(NCC(O)c1cccc(Cl)c1)CC2 (centres undefined) | 22.9 µM (active) | –
47 | CCc1cc(SCc2sc(-c3ccc(C(F)(F)F)cc3)nc2CN2CCN(c3ccc(OC)cc3)CC2)ccc1OCC(=O)O | 4.32 µM (active) | –
48 | Oc1ccc2c(c1)-c1ccccc1C2 | – | inactive
49 | CC(=O)OCCC(C)C | – | inactive
